# Sampled rows, rich in hits. Any-hit rate of the full collection: about 3.2%.
# 15-hLO inh – 15-hLO (ALOX15) enzyme inhibition. P16050. AID 887. Potency, µM (top dose mostly 57.1 µM), hits mostly inhibitors. purified 15hLO-1, xylenol orange hydroperoxide absorbance. hit rate 1.4% among 74,000; further: nearly all actives have a fitted effect of over 55% in size
# Target sequence (P16050 whole entry, looked up): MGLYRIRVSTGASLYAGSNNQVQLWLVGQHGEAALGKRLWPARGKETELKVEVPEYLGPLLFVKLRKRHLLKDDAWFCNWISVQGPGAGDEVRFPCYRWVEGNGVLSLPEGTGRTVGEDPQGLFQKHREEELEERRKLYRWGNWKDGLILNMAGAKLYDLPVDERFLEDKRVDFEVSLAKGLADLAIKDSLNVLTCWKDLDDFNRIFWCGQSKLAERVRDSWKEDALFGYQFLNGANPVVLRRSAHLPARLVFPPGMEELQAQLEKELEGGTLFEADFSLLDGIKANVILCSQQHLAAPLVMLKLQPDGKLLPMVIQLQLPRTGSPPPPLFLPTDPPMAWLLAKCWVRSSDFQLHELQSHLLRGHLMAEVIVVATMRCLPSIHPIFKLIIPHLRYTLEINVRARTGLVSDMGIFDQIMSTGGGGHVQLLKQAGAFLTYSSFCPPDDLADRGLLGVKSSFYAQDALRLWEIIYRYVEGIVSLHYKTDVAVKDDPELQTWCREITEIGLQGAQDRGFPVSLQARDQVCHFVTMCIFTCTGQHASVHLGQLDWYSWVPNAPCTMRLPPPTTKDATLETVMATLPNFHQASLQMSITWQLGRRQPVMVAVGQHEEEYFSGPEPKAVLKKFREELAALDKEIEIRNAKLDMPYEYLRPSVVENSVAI
#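 Purified human 15hLO-1 (40 nM) in 25 mM Hepes pH 7.5, 0.01% Triton X-100, preincubated 15 min RT with compound, then 50 uM arachidonic acid for 6 min. Hydroperoxide read by ferrous/xylenol orange, 30 min; 573/405 nm absorbance ratio gave progress.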
# HBB splice mod – hemoglobin beta splicing modulation; hit rate 0.06% among 65,000; HBB splicing reporter cell assay, activation; EGFP reporter with mutant IVS2-654 intron; response scale: normalised to 500 nM splice-correcting PNA; Potency, µM (series often up to 46.1 µM), actives largely listed as activators
#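 HeLa cells stably expressing EGFP interrupted by mutant beta-globin intron 2 (IVS2-654), 500/well in 2% FCS. Treated with compound for 2 days at 37C. Splicing correction scored as total well GFP intensity (488 nm excitation, 500-520 nm emission); 500 nM antisense PNA served as control.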
# Ub-GFP proteasome – inhibits proteasome, raising ubiquitin-GFP reporter fluorescence | Ubiquitin-GFP reporter cells, proteasome inhibition, GFP fluorescence; response scale: untreated = 0%, 10 µM MG-132 = 100% | Potency, µM (series often up to 45.9 µM), actives largely listed as activators | 67,000 tested, under 10 active | AID 526; active means well fitted activation curve with a large enough effect, not every such curve was filed as active; inconclusive means small, poorly fitted or top-dose-only effect, or another doubt; inactive means no such curve, though single readings can be large or run the other way
#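 GFP accumulation read-out: laser plate cytometry counting ubiquitin(G76V)-GFP-expressing U2OS cells after 4 hr compound exposure at 37 °C. Titrations spanned 46 uM to 2.9 nM; 0% = basal, 100% = 10 uM MG-132; concentration-response curves fitted.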
# Tau filament bind – tau filament binding; recombinant tau filaments, thioflavin S fluorescence, 15 h; filaments grown with octadecylsulfate alongside compound; Potency, µM (series often up to 57.1 µM); hit rate 2% among 71,000; AID 596;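 further: actives lower thioflavin S fluorescence by blocking filaments or displacing dye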
#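 Recombinant tau protein (human, 1 uM final) plus 30 uM ODS in HEPES pH 7.4 with NaCl, DTT and thioflavine S. Compound present from the start; fluorescence at 510 nm after 15 h, 37 C.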
# GFP derepression – derepresses silenced GFP locus in mouse C127i cells | AID 597 | hit rate 0.09% among 68,000 | mouse C127i GFP locus derepression, cytometry, 30 h | Potency, µM (series often up to 46.1 µM)
#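 Murine C127i mammary cells carrying a silenced, stably integrated CMV-driven GFP reporter were treated with compound for 30 hours at 37 C. After PBS washes, GFP-positive cells were counted by laser-scanning microplate cytometry.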
# DNA Pol III inh – blocks replication by bacterial DNA polymerase III holoenzyme | reconstituted DNA polymerase III holoenzyme replication, biochemical | Potency, µM (doses to about 57.1 µM) | hit rate 0.25% among 71,000 | AID 603
#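 Reconstituted *E. coli* holoenzyme (0.35 nM Pol III, 1 nM beta, 154 nM SSB, 2 nM primase) was preincubated with compound for 15 min at RT. Synthesis on 1.4 nM ssM13Gori ran 35 min, then was stopped with PicoGreen/EDTA and read as dsDNA fluorescence.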
# Numbers stand for hits; . = inactive; ? = inconclusive; / = no result shown; ! = a repeat was not active; [ ] = remark or other dose. Unless noted, the call rests on the fitted dose curve; in most records, active means well fitted curve in the direction sought with a large enough effect; inconclusive means small, poorly fitted or top-dose-only effect, or another doubt; inactive means no such curve, though single readings can be large; an effect the other way counts as inactive or inconclusive.
SMILES,15-hLO inh,HBB splice mod,Ub-GFP proteasome,Tau filament bind,GFP derepression,DNA Pol III inh
CCCCCCC(=O)O,.,.,/,.,/,.
CO/N=C(\C(=O)N[C@@H]1C(=O)N2C(C(=O)O)=C(CSc3nc(=O)c(O)nn3C)CS[C@@H]12)c1csc(N)n1,.,.,.,.,.,39.8µM
COc1ccc(OC)c(-n2c(-c3cccc(O)c3)n[nH]c2=S)c1,2.5µM,.,.,.,.,.
Cc1cc(C)c(C)c(S(=O)(=O)NCCC(=O)O)c1C,.,/,/,/,/,/
O=C1CCC[C@H]2OC12[C@@H](O)CCc1ccccc1 (stereo partly specified),.[11.4 µM],.[9.22 µM],/,/,/,/
O=c1c2c3nc4ccccc4nc3n(/N=C/c3cccs3)c2ncn1-c1ccccc1,.,.[0.369 µM],/,25µM,.,.
O=c1c(-c2ccc(Cl)cc2)nc2cnc(N3CCNCC3)nc2n1-c1ccccc1,.,.,.,3.16µM,.[9.22 µM],.
CCCCC/C=C\C/C=C\CCCCCCCC(=O)O,0.16µM,.,/,?,/,.
c1ccc2nc3c(nc2c1)c1ccccc1n3CCN1CCOCC1,.,.,.,12.6µM,.,.
CN(C)Cc1ccc(-c2cc3onc(-c4ccccc4)c3c(=O)n2C)cc1,.[11.4 µM],.[9.22 µM],.[9.17 µM],.[11.4 µM],.[9.22 µM],.[11.4 µM]
CN(C)c1ccc(-c2nn3c(-c4ccncc4)nnc3s2)cc1,.,.,.,.,.,.
CCCC[C@]1(C2CCCC2)Cc2cc(OCC(=O)O)c(Cl)c(Cl)c2C1=O,.,.,.,.,.,.
Oc1ccc(-c2nc3ncccn3c2Nc2ccc3c(c2)OCO3)cc1,10µM,.,.,.,.,.
O=C(O)/C=C\C(=O)Nc1ncn[nH]1,.[11.4 µM],.[9.22 µM],.[9.17 µM],.[11.4 µM],.[9.22 µM],.[11.4 µM]
CCN1C(=O)/C(=C2/C=CC=CN2C)OC1=S,.[11.4 µM],.[0.0738 µM],.[9.17 µM],.[11.4 µM],.,.[11.4 µM]
Cn1c(N)c(C(=O)NCc2ccccc2)sc1=S,12.6µM,.,.,.,.,.
c1ccc(-c2cc(N3CCOCC3)nc(-c3ccccc3)n2)cc1,.,.,.,.,.,.
CCc1ccc(N2C(=O)c3sc4nnc(C)c(=O)n4c3C2=O)cc1,.,.,.,.,10µM,.
CC#C[C@@]1(O)CC[C@H]2[C@@H]3CCC4=CC(=O)CCC4=C3[C@H](c3ccc(N(C)C)cc3)C[C@]21C,.,.,.,.,.,.
C[C@@]12CC[C@@H]3[C@H](CCC4=CC(=O)CC[C@]43C)[C@@H]1CC[C@@H]2C(=O)COS(=O)(=O)c1ccc(Br)cc1,?,.[9.22 µM],.[9.17 µM],.[11.4 µM],.[9.22 µM],.[11.4 µM]
O[C@@H](C1=C/C(=C\c2ccncc2)c2ccccc21)c1ccncc1,.[11.4 µM],.[9.22 µM],.[9.17 µM],.[11.4 µM],.[9.22 µM],.[11.4 µM]
CCCN(CCC)C[C@@H]1CCCCN1CCNC(=O)N1c2ccccc2C(=O)Nc2cccnc21,?,/,.,39.8µM,.,.
CN(C)C=O,.,.,/,.,/,.
O=c1c(-c2cc(F)cc(F)c2)nc2cnc(N3CCOCC3)nc2n1-c1ccccc1,.,.,.,.,.[9.22 µM],.
COC(=O)Cc1ccc(NC(=O)c2ccc(Br)o2)cc1,.,.,.,.,.,.
SMILES,15-hLO inh,HBB splice mod,Ub-GFP proteasome,Tau filament bind,GFP derepression,DNA Pol III inh
Cc1cc2ncn(CC(=O)O)c2cc1C,.[11.4 µM],.[9.22 µM],.[9.17 µM],.[11.4 µM],.[9.22 µM],.[11.4 µM]
CC(C)(C)c1ccc(OCC2CO2)cc1 (stereo unspecified),.,.,/,.,/,.
COc1ccccc1CNc1ncnc2ccc(-c3ccccc3OC)cc12,.,.,.,.,.[9.22 µM],.
C[C@@H](CN1CCC(Cc2ccccc2)CC1)[C@H](O)c1ccc(O)cc1,.,.,.,.,.,.
O=c1c2ccccc2nc(-c2ccccc2)n1CCN1CCOCC1,.,.,.,.,.,.
COc1ccc(NC(=O)c2cnn3c(C(F)(F)F)cc(-c4ccco4)nc23)cc1OC,.[11.4 µM],.[0.0738 µM],.[9.17 µM],0.398µM,.,1µM
Cc1ccc2c(c1)N(C(=O)CSc1nncn1C)C(C)(C)c1ssc(=S)c1-2,?,/,.,16µM,.,.
COC(=O)C(C#N)c1nc2ccccc2nc1N1CCN(Cc2ccc3c(c2)OCO3)CC1 (stereo unspecified),.,.,.,12.6µM,?,.
Cc1cc(C)n(-c2nc3ccccc3nc2Nc2ccc3c(c2)OCO3)n1,.,.,.,.,.,.
NC1=N[C@H](c2ccc(Cl)cc2)N(c2ccc(S(N)(=O)=O)cc2)C(N)=N1,.[11.4 µM],.[9.22 µM],.[9.17 µM],.[11.4 µM],.[9.22 µM],.[11.4 µM]
Cc1ccc(-c2nc3ncccn3c2NC2CCCC2)o1,.,.,.,13µM,.,.
COc1ccc(-n2c(=O)c(-c3ccc(Cl)cc3)nc3cnc(N4CCNCC4)nc32)cc1,.,.,.,3.98µM,.[9.22 µM],.
COc1ccc(N2CCN(CCCNC(=O)CC3Oc4ccc(C)cc4NC3=O)CC2)cc1 (stereo unspecified),.,.,.,25µM,/,.
O=C(c1cnn2c(C(F)(F)F)cc(-c3ccco3)nc12)N1CCCc2ccccc21,.[11.4 µM],.[0.0738 µM],.[9.17 µM],?,.,.[11.4 µM]
O=c1cnc2cncnc2n1Cc1ccc(F)cc1,.,.,.,.,.[9.22 µM],.
CCOC(=O)C1CCN(c2c(NCc3ccc(C(=O)O)cc3)c(=O)c2=O)CC1,.,.,.,.,/,.
Cc1ccc(C(=O)CCNc2cccc(Br)c2)o1,13µM,.,.,.,.,.
c1ccc(-c2nn3c(-c4ccncc4)nnc3s2)nc1,?,.[1.84 µM],.,13µM,.,.
O=C(Nc1nc(-c2ccc(Cl)s2)cs1)c1cccs1,25.1µM,.[0.369 µM],/,.,.,.
N=c1c(C(=O)NCc2ccc(F)cc2)cc2c(=O)n3ccccc3nc2n1CC1CCCO1 (stereo unspecified),.,.,.,3.2µM,.,.
C=C/C1=C/Cc2ccccc2C(C[N+](=O)[O-])C(C(=O)OC)(C(=O)OC)C1 (stereo unspecified),.[11.4 µM],.[9.22 µM],/,/,/,/
O=C(O)c1ccccc1NS(=O)(=O)c1cccc2ccccc12,.,/,/,/,/,/
CCN1C(=O)/C(=C/N2CCc3ccccc32)SC1=S,.,.,.,.,.,.
COc1cccc(C2=NC(C)(C)NC(c3ccccc3O)C2)c1 (stereo unspecified),31.6µM,.,.,.,.,.
O=c1c2ccccc2sc2nc(C3CCCCC3)n(Cc3ccco3)c(=O)c12,.,.[0.369 µM],.,10µM,.,.
CCOCCOC(=O)C1=C(C)Nc2ccc(C)cc2S1,?,.,.,12.6µM,.,.
CCCCCCCC/C=C\CCCCCCCC(=O)NCCO,.,.,.,32µM!,.,.
Cn1c(-c2ccccc2)cc2c3no[n+]([O-])c3ccc21,.,.[0.369 µM],.,10µM,.,.
CCc1nc2sc3ccccc3c(=O)c2c(=O)n1Cc1ccco1,.,.[0.369 µM],.,15.8µM,.,.
CN1CCN(C(=O)c2ccc(-n3c(=O)c(=O)[nH]c4ccccc43)cc2)CC1,.,/,/,/,/,/

# Screening results (PubChem BioAssay)
